Screens: PubChem, The Scripps Research Institute Molecular Screening Center
CHO-K1 Ca ag = nonselective activator or artifact in parental CHO-K1 cells; Fluo-8 calcium fluorescence; scaled to maximal ATP response, vehicle zero; activation, % at 3 µM; actives 0.48% (n = 360,000); AID 602248; in the data active = activation above about 15%;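 also: untransfected CHO-K1 host cells lacking M1 receptor as counterscreen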
CHO-K1 Ca PAM = nonselective activator or artifact in parental CHO-K1 calcium assay. ATP EC20, Fluo-8 calcium fluorescence; 0% at ATP EC20, 100% at ATP max. activation, % at 3 µM. actives 0.02% (n = 360,000). AID 602247;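 active = activation above the run cutoff, the mean activation of all test compounds plus 3 SD, cut at about 40% in these data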;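 also: peak over basal fluorescence ratio in a 140 s read after ATP addition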
M1 PAM = human CHRM1 positive allosteric modulation | CHO-K1 hM1, Fluo-8 calcium fluorescence, ACh EC20; 0% = ACh EC20, 100% = maximal ACh | activation, % at 3 µM | actives 0.088% (n = 360,000); in the data active = activation above about 19%, passing the limit was not always enough
Target sequence (P11229 whole entry, looked up): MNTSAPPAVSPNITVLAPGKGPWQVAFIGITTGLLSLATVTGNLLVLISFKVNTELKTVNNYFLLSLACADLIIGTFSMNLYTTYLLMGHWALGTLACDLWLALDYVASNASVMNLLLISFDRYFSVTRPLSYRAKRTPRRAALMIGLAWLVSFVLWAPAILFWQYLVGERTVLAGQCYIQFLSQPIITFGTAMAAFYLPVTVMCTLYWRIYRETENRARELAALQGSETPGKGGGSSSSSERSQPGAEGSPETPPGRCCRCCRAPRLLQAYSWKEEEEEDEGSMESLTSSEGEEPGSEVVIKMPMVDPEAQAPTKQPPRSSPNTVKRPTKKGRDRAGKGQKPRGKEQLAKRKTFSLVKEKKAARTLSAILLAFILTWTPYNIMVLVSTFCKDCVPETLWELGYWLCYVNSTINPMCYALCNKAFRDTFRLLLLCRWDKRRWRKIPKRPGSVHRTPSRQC
CHO-K1 Ca antag = nonselective inhibitor or artifact in parental CHO-K1 cells | ATP-induced calcium, Fluo-8 fluorescence | inhibition, % at 3 µM | actives 0.6% (n = 360,000) | AID 602250;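 active = inhibition above a per-plate cutoff, the plate's mean sample inhibition plus 3 SD, cut at about 24% in these data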;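 also: 0% = DMSO plus EC80 ATP and 100% = DMSO alone without ATP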
CHRM1 agonist = human M1 muscarinic receptor agonism | activation, % at 3 µM | P11229 | CHO-K1 hM1, Fluo-8 calcium fluorescence, agonist mode; 0% DMSO, 100% acetylcholine EC100 | actives 0.33% (n = 360,000);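 active = activation above the run's mean compound activation plus 3 SD, cut at about 16% in these data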;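 also: peak over basal fluorescence ratio within a 140 s kinetic read after compound addition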
M1 antag = antagonists of human M1 muscarinic receptor; P11229; CHO-K1 hM1, Fluo-8 calcium fluorescence, ACh EC80 antagonist; inhibition, % at 3 µM; actives 1.3% (n = 360,000);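 active = percent inhibition above its own plate's cutoff, namely the mean of that plate's compound wells plus 3 SD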;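 also: peak over basal fluorescence ratio during 140 s after agonist addition; 0% = ACh EC80 plus DMSO and 100% = DMSO alone without agonist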
Numbers without * were called inactive; . = no result shown. Most compounds without a hit are left out; they make up all but 2.4% or so of the library.

SMILES	CHO-K1 Ca ag	CHO-K1 Ca PAM	M1 PAM	CHO-K1 Ca antag	CHRM1 agonist	M1 antag
COc1ccc(N2CCN(C(=O)COC(=O)CCOc3ccc(C(C)(C)C)cc3)CC2)cc1	2	10	8	-3	0	-12
COCCN(Cc1ccc(OC)cc1)c1c(C)nc2ccc(C(=O)Nc3ccc(NC(C)=O)cc3)cn12	1	13	5	-10	-5	-11
COc1cccc(Nc2ncnc3ccccc23)c1	1	-16	-8	-4	-5	14
N#CC1=C(N)Oc2nc(-c3ccccc3)[nH]c2C1c1cccnc1 (stereo unspecified)	0	-7	0	32*	-4	-4
COc1ccccc1NS(=O)(=O)c1cc(NC(=O)c2ccc(Cl)nc2)ccc1Cl	16*	6	-20	3	-1	28*
CCCn1ncc(CN2CCCC(C(=O)c3cccc(OC(C)C)c3)C2)c1C (stereo unspecified)	2	25	-25	-12	-7	99*
CCN(C(=O)COC(=O)c1ccc(S(=O)(=O)N2CCCc3ccccc32)cc1)C1CCS(=O)(=O)C1 (stereo unspecified)	0	12	-32	-8	-14	72*
COc1ccc(NC(=O)C(c2cc3c(cc2[N+](=O)[O-])OCO3)N(C)Cc2ccccc2)cc1 (stereo unspecified)	22*	29	1	-3	-1	3
NS(=O)(=O)c1ccc(NC(=S)NCCc2ccccc2)cc1	0	10	10	-4	-2	-2
CC[C@@]1(C(=O)OC)N[C@H](CN(C)C(=O)c2ccc(C(C)(C)C)cc2)[C@@H]2C(=O)N(Cc3ccccc3)C(=O)[C@@H]21	3	-6	-13	7	3	4
Cc1ccccc1OCc1nc2ccccc2c(=O)n1NC(=O)c1ccco1	5	18	4	-7	18*	-31
Cn1nc(C(F)(F)F)c(-c2ccc(Br)cc2)c1NC(=O)Nc1ccc(F)cc1F	9	-21	-9	20	4	38*
CCCCn1c(N)c(N(CCC(C)C)C(=O)Cc2ccc(S(=O)(=O)N3CCOCC3)s2)c(=O)[nH]c1=O	0	-5	5	2	-3	-6
COc1ccc(C(=O)OCC(=O)NCCc2ccc(F)cc2)cc1S(=O)(=O)N1CCOCC1	0	-6	-7	-11	-6	33*
Cc1cccc(C)c1NC(=O)Nc1nnc([C@@H]2C[C@H](O)[C@@H](CO)O2)s1	0	11	7	-8	-3	-12
CC(OC(=O)c1ccc([N+](=O)[O-])o1)C(=O)Nc1nc(-c2ccc(F)c(F)c2)cs1 (stereo unspecified)	7	-12	-14	3	-4	14
CCOc1ccc(CN(C)CC(=O)Nc2cccc(S(=O)(=O)N(C)c3ccccc3)c2)cc1	18*	7	-4	0	-6	9
CC(CN1CCCCC1)OC(=O)c1ccc2c(c1)OCO2 (stereo unspecified)	1	18	-7	-16	-5	17
COc1cccc(NC(=S)NC2CC(C)(C)NC(C)(C)C2)c1	0	-11	-6	26*	0	10
CCCCCCn1cc(CN2CC(N3CCCCC3)CS2(=O)=O)nn1 (stereo unspecified)	0	-6	.	7	.	.
CCOC(=O)C1CCN(CC(O)COc2ccc(S(=O)(=O)N3CCCC3)cc2[N+](=O)[O-])CC1 (stereo unspecified)	1	4	-24	-8	-9	40*
CCCC#CCN1CCN(C23CC4CC(CC(C4)C2)C3)CC1	0	-1	-25	-6	-11	47*
Cc1ccc(C(=O)NCC(c2ccc(F)cc2)N2CCOCC2)cc1 (stereo unspecified)	1	22	4	-14	-3	-8
Cc1cc(/C=C2/SC(=O)NC2=O)c(C)n1-c1ccc(N2CCOCC2)cc1	12	35	2	-9	20*	-3
Cc1ccc(-c2cc(C(=O)N3CCN(c4ncccn4)CC3)c3ccccc3n2)cc1	3	10	-13	0	0	31*
Cc1ccc(NC(=S)NC(=O)c2ccc(-c3ccc(Cl)cc3)o2)c(O)c1	0	18	6	-10	-7	-8
Cn1c(CNC(=O)CCNC(=O)c2cccc(F)c2)cc(=O)n(C)c1=O	1	22	9	-7	-1	-17
CCn1nccc1NC(=O)c1ccc2sc([C@@H]3O[C@H](CO)[C@H](O)[C@H](O)[C@H]3O)nc2c1	0	-10	-11	5	-1	11
CC(C)NC(=O)Cn1nnc(-c2ccccc2)c1COc1ccc2ccccc2c1	1	4	3	-2	-2	-5
